Results filed as inconclusive are left out. Values without a mark were called inactive. Calls follow the shape of the dose curve; as a rule, active = well fitted cell-killing curve with a large enough effect in the repeat runs (not every such curve was filed as active); inconclusive = weak or mixed curves, or effect the other way; inactive = no such curve, though single readings can be large or run the other way.
% is scaled to controls: 0 for no effect and ±100 for the full control effect.

The nature of this assay: qHTS assay to identify small molecule antagonists of the farnesoid-X-receptor (FXR) signaling pathway - cell viability counter screen (AID 743221). Also: nearly all actives have a fitted effect of over 50% in size. As to conditions: FXR-bla HEK293T viability, CellTiter-Glo luminescence, 16 h; series mostly up to 62.6 µM; activity change, negative = cytotoxicity: at the top concentration. The text has this: National Center for Advancing Translational Sciences [NCATS]
NIH Chemical Genomics Center [NCGC]
U.S. Environmental Protection Agency [EPA]
National Institutes of Environmental Health Sciences [NIEHS]
National Toxicology Program [NTP]
U.S. Food and Drug Administration [FDA]
The farnesoid-X-receptor (FXR), a nuclear hormone receptor, is highly expressed in liver, intestine, kidney and adrenal cortex. Natural ligands of FXR are the bile acids (Cholic acid, Chenodeoxy cholic acid etc). FXR is an important regulator of diverse metabolic pathways, including the bile acid homeostasis, lipid and glucose metabolisms. FXR regulates the expression of target genes by binding either as a monomer or as a heterodimer with the retinoid X receptor (RXR). Numerous studies have reported that FXR exerts protective function during cholestasis, diabetes, liver regeneration, and cancer. To identify compounds that inhibit FXR signaling, GeneBLAzer FXR-UAS-bla HEK 293T cell line (Invitrogen, Carlsbad, CA) containing a beta-lactamase reporter gene under the control of a UAS response element was used to screen the Tox21 10K compound library. The cytotoxicity of the Tox21 compound library against the FXR-bla cell line was tested in parallel by measuring the cell viability using CellTiter-Glo assay in the same wells.
Tox21 Assay Protocol Summary:
FXR-bla cells were dispensed at 5000 cells/5uL/well in 1536-well black wall/clear bottom plates using a Multidrop Combi (Thermo Fisher Scientific, Waltham, MA) dispenser. After the assay plates were incubated at 37 C and 5% CO2 for 5 h, 23 nL of compounds dissolved in DMSO, positive controls or DMSO only was transferred to the assay plate by a Pintool station (Kalypsys, San Diego, CA), followed by addition of 1 uL Chenodeoxycholic acid (50 uM, final concentration in the wells). The assay plates were incubated at 37C for 16 h. After 1 uL of LiveBLAzerTM B/G FRET substrate was added using a Bioraptr Flying Reagent Dispenser (FRD) workstation (Beckman Coulter, Indianapolis, IN), the plates were incubated at room temperature for 2 h, and fluorescence intensity was measured by an Envision plate reader (PerkinElmer, Shelton, CT). For cell viability readout that measures cytotoxicity, 4uL/well of CellTiter-Glo reagent was added into the assay plates using a Bioraptr FRD. After 30 min incubation at room temperature, the luminescence intensity in the plates was measured using a ViewLux plate reader (PerkinElmer).
(In general: In qHTS, concentration-response curves come from the screen itself.)
For the compound `CCc1ccc2c(c1)C(=O)c1ccccc1C2=O`, the “activity change, negative = cytotoxicity” value is 15.7%. With `O=C(O)c1c2ccccc2cc2ccccc12`, the “activity change, negative = cytotoxicity” value is 0.638%.

Turning to `C[C@H](N)C(=O)N[C@@H](C)C(=O)NC1[C@H]2CN(c3nc4c(cc3F)c(=O)c(C(=O)O)cn4-c3ccc(F)cc3F)C[C@@H]12` (stereo not given in full), the “activity change, negative = cytotoxicity” value was 9.47%. With `CCC[Si](OC)(OC)OC`, the “activity change, negative = cytotoxicity” value is -12.3%.

Consider `COC(=O)Cc1cccc2ccccc12`, for which the “activity change, negative = cytotoxicity” value is 0.879%. Take `Cc1nc(C)c(C)nc1C`: the “activity change, negative = cytotoxicity” value is 7.26%. Then `O=P(c1ccccc1)(c1ccccc1)c1ccccc1`, with 5.49%. On to `C(/C=C/C=C/Nc1ccccc1)=Nc1ccccc1`, for which the “activity change, negative = cytotoxicity” value was 5.45%. As for `C=C[Si](OCC)(OCC)OCC`, the figure is 13.2%. As for `CCCCCCCCCCCCSCCOCCO`, the “activity change, negative = cytotoxicity” value was -1.56%. Regarding `SCCOCCOCCS`, the “activity change, negative = cytotoxicity” value is 6.92%. On to `O=C(O)COCC(=O)O`, for which the “activity change, negative = cytotoxicity” value was 13.6% [at 81.1 µM]. As for `Cc1cc(C)c(C)c(O)c1`, the figure is -5.21%; as for `CC(C)=CCC[C@H](C)CCO`, -0.718%. For `COc1cc(CNC(=O)CCCC/C=C/C(C)C)ccc1O`, the “activity change, negative = cytotoxicity” value is 7.98%. Then `C=CC(=O)NC(C)(C)C`, with 12.9%; and `Cc1c(N=C=O)cccc1N=C=O`, with 0.656% [at 81.1 µM]; and `O=C(c1ccc(Cl)cc1)c1ccc(Cl)cc1`, with 0.331%. Take `Cc1ccccc1CCO`: the “activity change, negative = cytotoxicity” value was -0.0453%. In the case of `OCCCO`, the “activity change, negative = cytotoxicity” value is -0.136% [at 81.1 µM]. Then `CCc1ccc(C(=O)C(C)CN2CCCCC2)cc1` (stereo not given), with -10.4%; and `Cc1ccc2c(Cl)cc(Cl)c(O)c2n1`, with 17.7%. For the compound `CNc1ccccc1`, the “activity change, negative = cytotoxicity” value was -1.1%. As for `COc1ccc(CN(CCN(C)C)c2ncccn2)cc1`, the figure is -8.29%; as for `O=C1C=CCCC1`, 0.374% [at 81.1 µM]. Then `CC(C)CCCCCCCOC(=O)c1ccc(C(=O)OCCCCCCCC(C)C)c(C(=O)OCCCCCCCC(C)C)c1`, with -6.42%. `CC(=O)S[C@H](C(=O)N[C@H]1Cc2ccccc2[C@H]2CCC[C@@H](C(=O)O)N2C1=O)C(C)C`: the “activity change, negative = cytotoxicity” value was -12.5%.

For the compound `CC(C)CC(C)(C)C`, the “activity change, negative = cytotoxicity” value was 4.35% [at 81.1 µM]. As for `NC(=O)c1ccccc1`, the figure is 4.37% [at 81.1 µM]; as for `CCC(C(=O)O)c1ccc(N2Cc3ccccc3C2=O)cc1` (stereo not given), -0.299%; as for `C[C@@H](O)[C@H]1C(=O)N2C(C(=O)O)=C(S[C@@H]3CN[C@H](CNS(N)(=O)=O)C3)[C@H](C)[C@H]12`, 8.03%.

In the case of `CCOc1ccc(NC(C)=O)cc1N`, the “activity change, negative = cytotoxicity” value was 3.37% [at 81.1 µM]. As for `CCCCCCCCC(=O)OCC(C)OC(=O)CCCCCCCC` (stereo not given), the figure is -0.319% [at 81.1 µM]; as for `CC(C)=CCC/C(C)=C/C=N/O`, -13.8%. Then `O=C(OCCCCCOC(=O)c1ccccc1)c1ccccc1`, with -3.35%; and `O=C(O)c1cccc(C(=O)O)c1C(=O)O`, with -4.76% [at 81.1 µM]. As for `Clc1nc2ccccc2nc1Cl`, the figure is 4.43% [at 81.1 µM].

Regarding `C/C(=C\C(C)CC(C)CC(C)C)C1CC(=O)OC1=O` (stereo not given), the “activity change, negative = cytotoxicity” value is 2.06%. As for `O=C(OC1C[C@H]2CC[C@@H](C1)[N+]21CCCC1)C(O)(c1ccccc1)c1ccccc1` (stereo not given in full), the figure is 4.94%; as for `CC(C)CCCCCOC(=O)CS`, -16.7%.

(Values after PubChem BioAssay (Tox21).)
